The campaign covered roughly 59,000 compounds. About 6,200 (11%) were called active. Another 9% or so got no clear call; they are omitted. No stated cut-off is given here; in the data, active means max dye-equivalent concentration above about 10 nM; inconclusive means mostly about 1.1 nM to 9.6 nM; inactive means weaker than that. The entries come from a sample that favours actives as a whole. Some structures have more than one record in an assay (separate samples or runs), and their calls can disagree.

The test is described as follows: qHTS Assay for Spectroscopic Profiling in 4-MU Spectral Region. Conditions: compound autofluorescence, 340/450 nm, 4-MU equivalents; stronger effect = higher value. The text has this: NIH Molecular Libraries Screening Centers Network [MLSCN] NIH Chemical Genomics Center [NCGC] […] Occasionally, the artifactual effect may originate from the compounds own spectral or other biophysical properties which generally tend to track its assay concentration. Pre-screening/profiling the library with respect to the compounds spectral properties should help one exclude false positives early on. While the most informative fluorescent profiling data set is obtained by performing a full excitation and emission scan of each well by using a monochromator-based plate reader, such an approach is practical only on a very limited scale as scanning each well requires long time. An alternative approach, applied here, is to perform plate reader scans using selected excitation and emission wavelength pairs to generate a multidimensional relational database that correlates compound concentration and the respective relative fluorescence intensity at a given wavelength set. A standard curve of 4-methylumbelliferone (4-MU) present on each plate as six-point concentration series, was used to compute a normalized fluorescence response, termed dye-equivalent concentration, for each compound at each concentration.
NCGC Assay Protocol Summary: Buffer: 100 mM Tris buffer, pH 8.0 Dye standard plate: The wells in columns 1 through 4 of a Kalypsys polypropylene 1536-well compound plate were filled with standard solutions of fluorophore corresponding to the spectral region of interest. Solutions of 4-MU were placed in the following wells: A1, B1: 3 mM, A2, B2: 300 uM, A3, B3: 30 uM, A4, B4: zero (DMSO), C1, D1: 3 uM, C2, D2: 900 nM, C3, D3: 300 nM, C4, D4: zero (DMSO). Assay Steps: Six uL of buffer were dispensed to 1536-well Greiner black plates. Compounds and dye standards (23 nL) were transferred via Kalypsys PinTool. The plates were incubated for 15 min at room temperature, and then read on ViewLux (Perkin-Elmer) High-throughput CCD imager using 340 nm and 450 nm excitation and emission filter set. Keywords: NIH Roadmap, MLSCN, MLI, MLSMR, qHTS, NCGC, Fluorescent Profiling, 4MU, 4-MU
In general terms: Quantitative high-throughput screening tests each substance at several concentrations.
For `C[C@]12CC[C@H](O)C[C@@H]1CC[C@H]1[C@H]2CC[C@]2(C)C(=O)CC[C@@H]12`, the max dye-equivalent concentration was 69 nM (active) and the outcome was inactive.

Regarding `CC1=CC(=O)C2=C(C)C[C@H](O)[C@@H]3[C@@H](OC(=O)[C@H]3C)[C@H]12`, the max dye-equivalent concentration result is “inactive”.

In the case of `CCOC(=O)c1c(N)n(Cc2ccccc2)c2nc3ccccc3nc12`, the max dye-equivalent concentration is 1100 nM (active).

On to `C[N+]1(C)C2CC(OC(=O)C(CO)c3ccccc3)CC1[C@@H]1O[C@H]21` (stereo partly specified), for which the max dye-equivalent concentration entry is “inactive”.

On to `CN1CCN(C(=O)O[C@@H]2c3nccnc3C(=O)N2c2ccc(Cl)cn2)CC1`, for which the max dye-equivalent concentration entry was “inactive”.

For the compound `CCN1c2nc3c(C)cccn3c(=O)c2CC2(C(=O)N(C)C(=O)N(C)C2=O)C1C` (stereo unspecified), the max dye-equivalent concentration was 29 nM (active).

For `O=C(c1cc2nc(-c3ccccc3)cc(-c3ccccc3)n2n1)N1CCC2(CC1)OCCO2`, the max dye-equivalent concentration was 64 nM (active).

On to `C[C@]12CC[C@H](O)CC1=CC[C@@H]1[C@H]2CC[C@]2(C)C(=O)CC[C@H]12`, for which the max dye-equivalent concentration result is “inactive”.

On to `Cc1cccc(-n2c(C)nc3cc(C(=O)N4CCC5(CC4)OCCO5)ccc32)c1`, for which the max dye-equivalent concentration result is “inactive”.

Consider `CC[C@@](O)(C(=O)O)c1cc2n(c(=O)c1CO)Cc1cc3ccccc3nc1-2`, for which the max dye-equivalent concentration was 840 nM (active).

Turning to `CCOC(=O)c1c(-c2ccccc2)oc2ccc(OC(=O)N(C)C)cc12`, the max dye-equivalent concentration is 50 nM (active).

As to `C[C@H]1CC[C@@]2(NC1)O[C@@H]1C[C@H]3[C@@H]4CC=C5C[C@@H](O)CC[C@]5(C)[C@@H]4CC[C@]3(C)[C@@H]1[C@@H]2C`, the max dye-equivalent concentration entry is “inactive”.

For the compound `NCCc1c[nH]c2ccc(O)cc12`, the max dye-equivalent concentration result is “inactive”.

In the case of `O=C(c1cc(-c2ccncc2)nc2ccccc12)N1CCC2(CC1)OCCO2`, the max dye-equivalent concentration entry was “inactive”.

Take `CCN(CC)CCn1ncc2c(N)ncnc21`: the max dye-equivalent concentration entry was “inactive”.

Consider `CC(C)CCC1(CCN)C(=O)NC(=O)NC1=O`, for which the max dye-equivalent concentration entry was “inactive”.

With `CC[C@]1(O)C(=O)OCc2c1cc1n(c2=O)Cc2cc3ccccc3nc2-1`, the max dye-equivalent concentration is 2300 nM (active).

Consider `CCNC[C@H](O)c1cccc(O)c1`, for which the max dye-equivalent concentration result is “inactive”.

Consider `C[C@H](Br)C(=O)N[C@H](CO)C(=O)O`, for which the max dye-equivalent concentration result is “inactive”.

On to `C=CCN1C(=O)C2(C(C(=O)OCC)=C(N)Oc3c2c(=O)oc2ccccc32)c2ccccc21` (stereo unspecified), for which the max dye-equivalent concentration result was “inactive”.

Take `Cc1ccc(S(=O)(=O)O[C@H]2CN3CCC2CC3)cc1`: the max dye-equivalent concentration entry was “inactive”.

For `O=C(Nc1cccc(F)c1)N1CC[C@@]2(CCCN(C(=O)Oc3ccccc3)C2)C1`, the max dye-equivalent concentration result is “inactive”.

Take `CC(=O)NBr`: the max dye-equivalent concentration entry is “inactive”.

As for `O=C1C2CCN(CC2)C1(CO)CO`, the max dye-equivalent concentration result is “inactive”.

For the compound `CSC1=NP(=S)(SC)N(C)c2nc3n(c21)CCC3` (stereo unspecified), the max dye-equivalent concentration is 22 nM (active).

Regarding `CCN1C[C@]2(C)CC[C@H](O)[C@@]34[C@@H]5CC6[C@@H](OC)C[C@@](O)([C@@H]5[C@@H]6O)[C@H](C[C@@H]23)[C@H]14`, the max dye-equivalent concentration result is “inactive”.

Turning to `COc1cc(C[C@H](C)N)c(OC)cc1I`, the max dye-equivalent concentration result is “inactive”.

Consider `c1csc(CN2CCCC3(CCNCC3)C2)n1`, for which the max dye-equivalent concentration result is “inactive”.

On to `CN1[C@@H]2CC[C@H]1CC(OC(=O)c1cc(Cl)cc(Cl)c1)C2` (stereo partly specified), for which the max dye-equivalent concentration entry was “inactive”.

Consider `CC(=O)c1c(O)c(C)c(O)c(Cc2c(O)c3c(c(C(=O)/C=C\c4ccccc4)c2O)OC(C)(C)C=C3)c1O`, for which the max dye-equivalent concentration entry was “inactive”.

In the case of `COC(=O)C(O)(c1ccc(NC(=O)c2ccco2)c(OC)c1)C(F)(F)F` (stereo unspecified), the max dye-equivalent concentration result was “inactive”.

For the compound `C[C@@]12CC[C@H](O)C[C@@H]1CC[C@@H]1[C@@H]2CC[C@@]2(C)[C@@H](C3=CC(=O)OC3)[C@H](O)C[C@]12O`, the max dye-equivalent concentration result was “inactive”.

`C/C(CCc1c[nH]c2ccccc12)=N\O`: the max dye-equivalent concentration was 13 nM (active).

Turning to `CS(=N)(=O)CC[C@H](N)P(=O)(O)O` (stereo partly specified), the max dye-equivalent concentration result is “inactive”.

As for `COc1ccc(C2NCc3ccc4c(c3-n3cccc32)OCO4)cc1OC` (stereo unspecified), the max dye-equivalent concentration result is “inactive”.

For `c1ccc2c(c1)[I+]c1ccccc1-2`, the max dye-equivalent concentration result was “inactive”.

For `NC[C@H](O)c1ccc(O)cc1`, the max dye-equivalent concentration entry is “inactive”.

On to `N[C@H](C(=O)O)c1cc(=O)[nH]o1`, for which the max dye-equivalent concentration result was “inactive”.

`c1ccc(N2CC[C@@]3(CCCNC3)C2)nc1`: the max dye-equivalent concentration entry was “inactive”.

As for `NC(=O)c1ccc(OC[C@H](O)CN2CC=C(c3ccc(F)cc3)CC2)cc1`, the max dye-equivalent concentration result is “inactive”.

With `C[C@@]12CC[C@H]3[C@@H](CC[C@]4(O)C[C@H](O)CC[C@@]34C=O)[C@]1(O)CC[C@@H]2C1=CC(=O)OC1`, the max dye-equivalent concentration result is “inactive”.

For `CC(C)(O)[C@H]1[C@H]2OC(=O)[C@@H]1[C@]1(O)C[C@H]3O[C@]34C(=O)O[C@H]2[C@]14C`, the max dye-equivalent concentration result is “inactive”.

As for `NCCc1ccc(S(=O)(=O)F)cc1`, the max dye-equivalent concentration result was “inactive”.

As for `CC(C)(O)/C=C\C(=O)[C@](C)(O)[C@H]1[C@H](O)C[C@]2(C)[C@@H]3CC=C4[C@@H](C=C(O)C(=O)C4(C)C)[C@]3(C)C(=O)C[C@@]12C`, the max dye-equivalent concentration entry was “inactive”.

Consider `c1ccc(CN2CC[C@@]3(CCCNC3)C2)cc1`, for which the max dye-equivalent concentration is 11 nM (active).

Take `NCC[Se][Se]CCN`: the max dye-equivalent concentration entry was “inactive”.

For `CC(=O)O[C@H]1CC[C@@]2(C)[C@@H](CC[C@H]3[C@H]2CC(=O)[C@]2(C)[C@@H]3C[C@@H](N3CC3)[C@H]2C(C)=O)C1`, the max dye-equivalent concentration entry was “inactive”.

As to `c1csc(CN2CC3(CCNCC3)C2)n1`, the max dye-equivalent concentration entry was “inactive”.

In the case of `O=C(O)C(=O)Cc1ccc2c(c1)OCO2`, the max dye-equivalent concentration result was “inactive”.

For the compound `CCN1C[C@@]2(COC)CC[C@H](OC)[C@]34[C@@H]1[C@]1(OCO[C@@]15C[C@@H](OC)C1C[C@H]3[C@H]5[C@@H]1OC)[C@H](O)[C@@H]24`, the max dye-equivalent concentration result was “inactive”.

The record behind these values is PubChem BioAssay AID589 (National Center for Advancing Translational Sciences (NCATS), 2007).
